In PubChem BioAssay (EPA / NIEHS) one finds outcome and AC50 data, which are given here for 19 compounds.

Inconclusive results are not listed. Calls of active or inactive are those of the source. The calls were made as follows: active = hit-call score of the fitted dose curve at least 0.9, where 1 is the maximum; inconclusive = response in the unintended direction; inactive = score below 0.9.

As usually defined, the AC50 is the midpoint of the concentration-response curve, whichever way the signal moves.

Assay [1] deals with human Peripheral-type Benzodiazepine Receptor (PBR), TSPO (gene 706) (UniProt P30536). Description: NVS_MP_hPBR: NovaScreen (NVS) Membrane Protein Assay for human Peripheral-type Benzodiazepine Receptor (PBR) (AID 2283331).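 Also: hits reduce radioligand binding relative to DMSO baseline.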 Summed up: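 Cell-free binding to human colonic membrane preparations measured by filter-based scintillation counting after 1 h. Compounds first run at 25 uM in duplicate, then concentration series for actives; signal loss against DMSO baseline.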
Chain of human Peripheral-type Benzodiazepine Receptor (PBR), TSPO (gene 706) (P30536 whole entry, looked up): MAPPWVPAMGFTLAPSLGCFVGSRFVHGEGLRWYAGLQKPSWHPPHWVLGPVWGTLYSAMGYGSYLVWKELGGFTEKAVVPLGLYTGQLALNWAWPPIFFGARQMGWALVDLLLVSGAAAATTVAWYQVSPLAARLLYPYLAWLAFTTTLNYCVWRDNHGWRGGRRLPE

Assay [2] deals with Sodium channel protein type 1 subunit alpha (Rattus norvegicus) (UniProt P04774). The assay can be described thus: NVS_IC_rNaCh_site2: NovaScreen (NVS) Ion Channel Assay for rat Sodium Channel, Site 2 (NaCh) (AID 2283322).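 Also: hit means loss of radioligand binding signal relative to DMSO so AC50 marks displacement.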 Summed up:
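Initial duplicate single-point testing at 25 uM, followed by concentration-response runs for actives. Binding of radioligand to rat forebrain membranes quantified after 1 h via filter-based radiodetection.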

For assay [3], the target named is human Androgen Receptor (AR), AR (gene 367) (UniProt P10275). The assay can be described thus: NVS_NR_hAR: NovaScreen (NVS) Nuclear Receptor Binding Assay for human Androgen Receptor (AR) (AID 2283332). The essentials: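 Radioligand competitive binding, scintillation read-out, in cell-free extract from LnCAP, measured 20 h after dosing. Screened first in duplicate at 25 uM, then concentration series for actives; activity fitted against DMSO.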
Chain of human Androgen Receptor (AR), AR (gene 367) (P10275 whole entry, looked up): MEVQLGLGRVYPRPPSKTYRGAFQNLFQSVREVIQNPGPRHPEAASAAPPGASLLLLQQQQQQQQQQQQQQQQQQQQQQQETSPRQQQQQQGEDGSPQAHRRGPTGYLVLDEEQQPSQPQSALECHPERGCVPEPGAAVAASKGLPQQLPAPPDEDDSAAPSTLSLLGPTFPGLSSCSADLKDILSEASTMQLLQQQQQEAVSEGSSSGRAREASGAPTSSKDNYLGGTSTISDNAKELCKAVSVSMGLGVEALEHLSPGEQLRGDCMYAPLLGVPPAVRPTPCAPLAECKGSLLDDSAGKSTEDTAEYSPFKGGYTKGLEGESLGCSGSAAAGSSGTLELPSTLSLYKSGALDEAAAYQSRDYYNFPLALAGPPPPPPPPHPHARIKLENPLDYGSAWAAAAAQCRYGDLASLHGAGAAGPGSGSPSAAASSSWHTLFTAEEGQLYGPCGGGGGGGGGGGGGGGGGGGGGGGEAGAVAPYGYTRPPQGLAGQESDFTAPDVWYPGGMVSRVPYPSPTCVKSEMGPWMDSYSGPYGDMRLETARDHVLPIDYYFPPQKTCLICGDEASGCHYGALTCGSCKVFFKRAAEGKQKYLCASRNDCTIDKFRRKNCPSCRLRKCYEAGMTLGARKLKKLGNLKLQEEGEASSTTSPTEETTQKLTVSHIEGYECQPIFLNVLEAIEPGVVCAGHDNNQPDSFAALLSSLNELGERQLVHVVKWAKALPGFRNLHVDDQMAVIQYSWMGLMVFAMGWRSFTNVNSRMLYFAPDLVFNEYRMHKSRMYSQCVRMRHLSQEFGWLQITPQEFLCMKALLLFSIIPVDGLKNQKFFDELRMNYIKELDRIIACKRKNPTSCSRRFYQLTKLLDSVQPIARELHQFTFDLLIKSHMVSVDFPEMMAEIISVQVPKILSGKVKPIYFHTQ

Assay [4] concerns the target human Serotonin, 5-Hydroxytryptamine Receptor 3 (5HT3), HTR3A (gene 3359) (UniProt P46098). The assay can be described thus: NVS_LGIC_h5HT3: NovaScreen (NVS) Ligand-Gated Ion Channel Assay for human Serotonin, 5-Hydroxytryptamine Receptor 3 (5HT3) (AID 2283325). The essentials: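 Initially tested at 25 uM in duplicate, then up to 50 uM in concentration-response for actives, compounds competed with a radioligand for HEK293-derived human 5-HT3 receptor. Bound counts were measured by filtration and scintillation at 1 h; loss of signal versus DMSO.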

Assay [5] has as its target rat Thyrotropin Releasing Hormone Receptor (TRH), Trhr (gene 25570) (UniProt Q01717). Description: NVS_GPCR_rTRH: NovaScreen (NVS) G Protein-Coupled Receptor Assay for rat Thyrotropin Releasing Hormone Receptor (TRH) (AID 2283329).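 Also: hit means lower bound tracer signal versus DMSO baseline.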 The procedure: NVS_GPCR_rTRH is a biochemical, single-readout assay that uses extracted gene-proteins from Rat forebrain membranes in a tissue-based cell-free assay. Measurements were taken 4 hours after chemical dosing in a 48-well plate.NVS_GPCR_rTRH is one of one assay component(s) measured or calculated from the NVS_GPCR_rTRH assay. It is designed to make measurements of radioligand binding, a form of binding reporter, as detected with scintillation counting signals by Filter-based radiodetection technology.Data from the assay component NVS_GPCR_rTRH was analyzed into 1 assay endpoint. This assay endpoint, NVS_GPCR_rTRH, was analyzed in the positive analysis fitting direction relative to DMSO as the negative control and baseline of activity. Using a type of binding reporter, loss-of-signal activity can be used to understand changes in the binding as they relate to the gene Trhr. Furthermore, this assay endpoint can be referred to as a primary readout, because the performed assay has only produced 1 assay endpoint. To generalize the intended target to other relatable targets, this assay endpoint is annotated to the gpcr intended target family, where the subfamily is rhodopsin-like receptor.
Binding assays used specific radioligands (tritiated, iodinated) with non-radioactive competitive displacement ligands in agonist or antagonist protocols (as indicated) and various reference compounds and inhibitors to titrate specific binding to receptors and transporters. Most enzyme assays (CYPs, kinases, phosphatases, proteases, HDACs) used recombinant protein and specific substrates (fluorescence mostly, some colorimetric and radioactive) and inhibitors, followed by a biochemical separation of substrate and product. All assays for the biochemical HTS were initially run in duplicate at a single concentration (10 uM for CYP450 assays and 25 uM for all others). […] Each assay was run with positive and negative controls, and concurrent controls on every plate. The follow-up (secondary) screen tested active chemical-pairs in concentration series, as well as a few additional assays not tested in the primary screen, some selected negative inactives, and several cases re-run in the concentration series for confirmatory purposes.

The target of assay [6] is Voltage-gated inwardly rectifying potassium channel KCNH2 (Homo sapiens) (UniProt Q12809). Description: NVS_IC_hKhERGCh: NovaScreen (NVS) Ion Channel Assay for human Potassium Channel ERG (KhERGCh) (AID 2283333). Summed up: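 Membranes from CHO cells expressing human ERG; displacement of radioligand measured by filtration and scintillation after 0.75 h. Single-concentration duplicate screen at 25 uM, then concentration-response for actives; DMSO baseline.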
Chain of Voltage-gated inwardly rectifying potassium channel KCNH2 (Homo sapiens) (Q12809 whole entry, looked up): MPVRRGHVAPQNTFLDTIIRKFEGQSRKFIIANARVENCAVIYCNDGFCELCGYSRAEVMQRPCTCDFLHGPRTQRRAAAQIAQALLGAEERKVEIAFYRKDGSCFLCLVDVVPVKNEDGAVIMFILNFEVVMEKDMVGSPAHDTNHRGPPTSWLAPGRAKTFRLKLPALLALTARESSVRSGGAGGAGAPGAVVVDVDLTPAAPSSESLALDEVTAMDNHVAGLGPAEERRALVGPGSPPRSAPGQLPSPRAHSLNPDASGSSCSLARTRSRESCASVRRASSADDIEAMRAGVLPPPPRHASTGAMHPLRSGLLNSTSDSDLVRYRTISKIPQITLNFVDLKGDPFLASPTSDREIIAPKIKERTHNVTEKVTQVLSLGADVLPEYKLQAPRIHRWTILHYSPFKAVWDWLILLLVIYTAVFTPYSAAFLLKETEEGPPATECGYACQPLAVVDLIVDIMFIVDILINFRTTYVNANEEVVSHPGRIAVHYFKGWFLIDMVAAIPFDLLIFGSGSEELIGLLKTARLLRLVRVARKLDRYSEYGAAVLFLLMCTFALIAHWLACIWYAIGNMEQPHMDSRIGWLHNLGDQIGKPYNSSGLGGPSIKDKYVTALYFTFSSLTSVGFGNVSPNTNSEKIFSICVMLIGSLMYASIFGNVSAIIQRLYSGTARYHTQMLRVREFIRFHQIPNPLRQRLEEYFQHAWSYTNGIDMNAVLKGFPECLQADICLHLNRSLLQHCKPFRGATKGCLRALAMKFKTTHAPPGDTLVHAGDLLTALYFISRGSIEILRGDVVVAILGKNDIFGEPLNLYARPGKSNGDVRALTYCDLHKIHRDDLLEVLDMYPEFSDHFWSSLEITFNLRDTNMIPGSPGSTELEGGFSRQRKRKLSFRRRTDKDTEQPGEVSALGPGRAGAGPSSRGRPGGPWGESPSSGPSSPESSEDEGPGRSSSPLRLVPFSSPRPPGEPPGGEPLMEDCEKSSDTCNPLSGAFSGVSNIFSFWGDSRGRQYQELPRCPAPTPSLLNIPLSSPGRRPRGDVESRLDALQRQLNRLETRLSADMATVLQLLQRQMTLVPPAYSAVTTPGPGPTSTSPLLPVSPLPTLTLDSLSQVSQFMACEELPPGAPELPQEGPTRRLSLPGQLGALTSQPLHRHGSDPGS

Assay [7] concerns the target rat Glutamate, NMDA Agonist Site (GluNMDA), Grin1 (gene 24408) (UniProt P35439). The assay can be described thus: NVS_LGIC_rGluNMDA_Agonist: NovaScreen (NVS) Ligand-Gated Ion Channel Assay for rat Glutamate, NMDA Agonist Site (GluNMDA) (AID 2283327). The essentials:
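Radioligand displacement at the agonist site on rat forebrain membrane preparations, read by filter scintillation after 1 h. Chemicals were first run at 25 uM in duplicate; those passing threshold were titrated to a 50 uM maximum.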

The target in assay [8] is rat Glutamate, AMPA Site (AMPA), Gria1 (gene 50592) (UniProt P19490). The assay can be described thus: NVS_LGIC_rAMPA: NovaScreen (NVS) Ligand-Gated Ion Channel Assay for rat Glutamate, AMPA Site (AMPA) (AID 2283324). The essentials:
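Screening at 25 uM in duplicate preceded concentration series reaching 50 uM for qualifying compounds. Radioligand displacement on rat forebrain membranes, 1 h, filter-based scintillation readout; reduced binding relative to DMSO.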

In assay [9] the target is rat Gamma-Aminobutyric Acid Type A Receptor, Non-Selective (GABAR-NonSelective), Gabra1 (gene 29705) (UniProt P62813). The assay can be described thus: NVS_LGIC_rGABAR_NonSelective: NovaScreen (NVS) Ligand-Gated Ion Channel Assay for rat Gamma-Aminobutyric Acid Type A Receptor, Non-Selective (GABAR-NonSelective) (AID 2283326). The essentials:
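Compounds were first screened in duplicate at 25 uM, with actives run as singleton concentration series (max 50 uM). Binding of a radioligand to rat whole-brain GABA-A preparation was measured by filtration and scintillation counting after 1 h, DMSO baseline.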

Chain of rat Glutamate, AMPA Site (AMPA), Gria1 (gene 50592) (P19490 whole entry, looked up): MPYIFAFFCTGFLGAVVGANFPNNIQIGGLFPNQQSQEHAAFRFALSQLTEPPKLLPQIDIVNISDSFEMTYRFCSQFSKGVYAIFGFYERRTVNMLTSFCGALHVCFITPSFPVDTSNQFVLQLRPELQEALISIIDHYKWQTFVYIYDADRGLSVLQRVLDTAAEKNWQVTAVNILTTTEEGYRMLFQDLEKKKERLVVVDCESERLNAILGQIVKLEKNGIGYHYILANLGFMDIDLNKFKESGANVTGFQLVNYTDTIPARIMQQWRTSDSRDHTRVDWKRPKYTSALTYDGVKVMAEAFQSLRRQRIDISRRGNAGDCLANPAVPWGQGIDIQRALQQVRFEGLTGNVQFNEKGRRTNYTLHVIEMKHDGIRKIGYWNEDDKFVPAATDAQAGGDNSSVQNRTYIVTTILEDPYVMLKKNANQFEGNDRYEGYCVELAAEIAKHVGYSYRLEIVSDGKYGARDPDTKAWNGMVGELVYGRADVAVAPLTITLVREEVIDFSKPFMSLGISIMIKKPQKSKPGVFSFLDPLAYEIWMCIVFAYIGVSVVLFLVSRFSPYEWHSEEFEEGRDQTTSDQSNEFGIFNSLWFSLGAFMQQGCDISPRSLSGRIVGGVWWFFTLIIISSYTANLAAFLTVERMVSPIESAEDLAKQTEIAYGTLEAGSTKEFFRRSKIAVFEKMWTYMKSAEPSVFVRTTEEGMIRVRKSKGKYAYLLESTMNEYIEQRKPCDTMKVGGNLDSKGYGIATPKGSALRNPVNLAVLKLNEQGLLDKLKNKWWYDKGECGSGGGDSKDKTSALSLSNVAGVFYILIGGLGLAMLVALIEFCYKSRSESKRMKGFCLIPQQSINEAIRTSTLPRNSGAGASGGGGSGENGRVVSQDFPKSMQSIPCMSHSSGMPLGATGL
Chain of human Serotonin, 5-Hydroxytryptamine Receptor 3 (5HT3), HTR3A (gene 3359) (P46098 whole entry, looked up): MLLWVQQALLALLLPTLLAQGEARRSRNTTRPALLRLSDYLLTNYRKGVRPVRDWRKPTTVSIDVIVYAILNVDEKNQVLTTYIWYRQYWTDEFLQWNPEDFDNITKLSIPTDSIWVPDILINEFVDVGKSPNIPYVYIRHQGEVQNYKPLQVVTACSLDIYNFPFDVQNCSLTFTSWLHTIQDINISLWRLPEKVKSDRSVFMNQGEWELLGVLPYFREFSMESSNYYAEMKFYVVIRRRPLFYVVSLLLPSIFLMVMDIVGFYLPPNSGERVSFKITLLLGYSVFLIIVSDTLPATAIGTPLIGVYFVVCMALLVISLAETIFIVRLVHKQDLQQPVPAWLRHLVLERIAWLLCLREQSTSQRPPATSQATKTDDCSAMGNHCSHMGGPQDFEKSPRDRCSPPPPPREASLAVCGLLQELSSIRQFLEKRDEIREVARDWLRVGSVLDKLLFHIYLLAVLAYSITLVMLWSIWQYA
Chain of rat Thyrotropin Releasing Hormone Receptor (TRH), Trhr (gene 25570) (Q01717 whole entry, looked up): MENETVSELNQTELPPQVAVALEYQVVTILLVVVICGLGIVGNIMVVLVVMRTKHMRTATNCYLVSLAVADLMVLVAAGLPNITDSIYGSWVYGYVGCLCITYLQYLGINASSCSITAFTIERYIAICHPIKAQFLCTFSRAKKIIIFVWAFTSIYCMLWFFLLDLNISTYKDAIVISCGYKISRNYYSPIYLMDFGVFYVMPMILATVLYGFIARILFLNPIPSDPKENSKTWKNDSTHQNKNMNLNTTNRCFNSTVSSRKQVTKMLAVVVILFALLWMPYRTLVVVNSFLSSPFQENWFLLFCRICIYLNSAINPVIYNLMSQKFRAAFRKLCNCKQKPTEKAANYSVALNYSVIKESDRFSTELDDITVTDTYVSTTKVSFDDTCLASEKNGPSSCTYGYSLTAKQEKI
Chain of rat Gamma-Aminobutyric Acid Type A Receptor, Non-Selective (GABAR-NonSelective), Gabra1 (gene 29705) (P62813 whole entry, looked up): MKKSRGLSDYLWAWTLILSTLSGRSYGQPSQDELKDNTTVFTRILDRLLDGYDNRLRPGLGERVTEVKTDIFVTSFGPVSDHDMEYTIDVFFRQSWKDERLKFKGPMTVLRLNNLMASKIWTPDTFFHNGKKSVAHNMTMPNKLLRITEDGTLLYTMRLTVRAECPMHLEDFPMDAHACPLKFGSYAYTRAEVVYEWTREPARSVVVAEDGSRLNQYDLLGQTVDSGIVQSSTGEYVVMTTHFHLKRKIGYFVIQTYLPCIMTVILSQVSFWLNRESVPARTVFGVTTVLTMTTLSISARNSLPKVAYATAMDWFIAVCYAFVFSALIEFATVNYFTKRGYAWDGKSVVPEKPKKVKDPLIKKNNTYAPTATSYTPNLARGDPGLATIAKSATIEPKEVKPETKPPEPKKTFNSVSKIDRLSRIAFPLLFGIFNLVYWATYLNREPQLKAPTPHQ

Consider `CC(C)(O)c1coc(S(=O)(=O)NC(=O)Nc2c3c(cc4c2CCC4)CCC3)c1`, for which the compound was classed as inactive in assay [1].

`O=P(OC(CCl)CCl)(OC(CCl)CCl)OC(CCl)CCl`: the outcome in assay [2] was inactive. Moreover, the AC50 in assay [1] is 2.01 µM (active).

For `Oc1ccc2c(c1)-c1ccccc1C2`, the AC50 in assay [3] was 6.89 µM (active).

For the compound `Cc1[nH]cnc1C[C@H]1CCc2c(C)c3ccccc3n2C1=O`, the AC50 in assay [2] is 10.4 µM (active); in [4], 0.00204 µM (active); in assay [6], 4.76 µM (active). The compound was classed as inactive in assay [5] and in [1].

As for `CCc1cc(SCc2sc(-c3ccc(C(F)(F)F)cc3)nc2CN2CCN(c3ccc(OC)cc3)CC2)ccc1OCC(=O)O`, the AC50 in assay [2] was 25 µM (active). In [1], the result was inactive.

On to `O=C(O)c1cccc(N(Cc2cccnc2)c2ccc(OC(F)F)c(OC(F)F)c2)c1`, for which, in [1], the compound was classed as inactive. The AC50 in assay [3] is 0.0186 µM (active).

As for `CCOc1cccc(-n2cc(C(=O)N3CCN(c4cc(C(=O)O)c5ccccc5c4)CC3)nc2-c2ccc(C)cc2)c1`, the AC50 is 7.07 µM (active) in assay [2] and 3.71 µM (active) in assay [1].

As to `CC[C@H]1CC[C@H](NCc2cc3c(cc2OC)[C@H]2C[C@H]2C(=O)N3C)[C@H](c2ccccc2)N1`, in [2], the AC50 was 0.163 µM (active).

On to `Fc1ccccc1[C@@H](F)COC1CCC(Nc2ncnc3[nH]ncc23)CC1` (stereo partly drawn), for which the AC50 in [7] was 0.616 µM (active).

Turning to `C=CCCCCCCCCC(=O)O`, the outcome in [4] was inactive.

As for `CC1=CC(=O)CC(C)(C)C1`, the compound was classed as inactive in [8].

With `COc1ccc(-n2nc(C(F)F)cc2-c2ccc(S(C)=O)cc2)cc1` (stereo not drawn), the outcome in [2], in assay [7] and in assay [5] was inactive.

For `Cn1c(=O)cc(Oc2ccc(F)cc2F)c2cnc(NCC(C)(C)O)nc21`, the compound was called inactive in assay [8].

On to `CNS(=O)(=O)c1cc(C(=O)N2CCC(CCN3C4CCC3CC(n3c(C)nc5ccccc53)C4)(c3cccc(F)c3)CC2)c(Cl)cc1F` (stereo not drawn), for which, in assay [2], the AC50 is 13.1 µM (active).

As for `CC(=O)OCCC(C)C`, the result in assay [8] was inactive.

Turning to `CCn1nc(Cc2ccccc2)cc1C1CCN(C[C@H]2C[C@H](N(C)[C@@H](C(=O)O)C(C)C)C[C@@H]2c2cccc(F)c2)CC1`, the AC50 was 17.4 µM (active) in [2] and 8.22 µM (active) in assay [1].

For the compound `CC(C)CC(C)(O)C#CC(C)(O)CC(C)C` (stereo not drawn), the outcome in [2] and in [6] was inactive.

Take `CCOC(=O)c1ccc(C2CCC(NC[C@H](O)COc3ccc(O)c(NS(C)(=O)=O)c3)CC2)cc1` (stereo partly drawn): the AC50 in assay [2] was 3.33 µM (active); in [9] it was 4.64 µM (active); in assay [6] it was 10.1 µM (active).

Take `CC(C)CCO`: the AC50 in assay [1] is 15.8 µM (active).
